Laboratory results: ChEMBL document CHEMBL4888484, “Replenishing the malaria drug discovery pipeline: Screening and hit evaluation of the MMV Hit Generation Library 1 (HGL1) against asexual blood stage Plasmodium falciparum ,using a nano luciferase reporter read-out” (2022)
Out of some 150,000 compounds screened, about 540 (0.36%) showed an effect of 50% or more. What follows is part of a selection rich in strong results, with near analogues and random picks from the rest.

These compounds were tested on Plasmodium falciparum (assay: Primary screen in NF54 nanoGlo assay, in single point, at 2uM, 72h; a lower Z score goes with more inhibition). Conditions: timepoint 72 hour.
Type: functional, Erythrocyte

SMILES	% Inhibition [%]	Z score
CC1CCC(C(C)C)C(OC(=O)COC(=O)c2ccncc2)C1 (centres undefined)	-10	1.31
COCC(O)CN1CCCC(C(C)C)CC1 (centres undefined)	-5	0.7
C[C@H](Nc1ncc(C(F)(F)F)cc1Cl)C(N)=O	-10	1.96
CCc1nnc2c(S(=O)(=O)N(Cc3cccc(Cl)c3)c3ccccc3)cccn12	-17	2.2
O=C(C[C@H](n1cccn1)C(F)(F)F)N1CCN(C2CC2)c2ccc(Cl)cc21	-2	0.26
COc1ccc(CC(=O)N2CCCS(=O)(=O)C[C@H]2C2CC2)nc1	-1	0.08
OC(CN1CCOC2CCCCC21)Cn1cccn1 (centres undefined)	-5	0.7
CCN1C[C@H](Nc2ncccc2C#N)[C@@H](OC)C1	-13	1.15
CC(C)CNC(=O)[C@H](C)NCCn1cccn1	-2	0.23
O=C(CCc1ccc(Cl)c(F)c1)N1CC(N2CCc3ccccc3C2)C1	-9	1.44
CCOc1ccc(N2C[C@@H](C(=O)NCCc3ccco3)CC2=O)cc1	0	-0.05
C[C@]1(c2cnccn2)NC(=O)N(Cc2cc(F)ccc2OC(F)F)C1=O	-4	0.57
N[C@H]1C[C@H](c2cc(NCCCc3cccnc3)nc(C3CC3)n2)C1	71	-7.09
O=C(CCc1conc1-c1cccc(F)c1)NC1CC1	-8	1.59
Fc1ccc(C2=C[C@@H](c3ccc(Cl)cc3)N3N=C(c4ccc(Cl)cc4)NC3=N2)cc1	96	-14.66
C[C@@]1(C(=O)N2CCN(c3ccccc3F)CC2)Oc2ccccc2NC1=O	1	-0.16
Cc1nc[nH]c1CN(Cc1c(C)nn(C)c1C)C(C)C	-7	0.99
CN(CC(=O)NCc1cccs1)c1nnc(N2CCCC2=O)s1	-2	0.36
COc1ccc(-c2cn3c(n2)CCC3)cc1	-5	0.43
C[C@H](Nc1nc2nonc2n2nnnc12)c1ccccc1	27	-3.54
CCC(=O)N1CCC(NCc2csc3ccccc23)C(CC)C1 (centres undefined)	-13	1.94

SMILES	% Inhibition [%]	Z score
O=C1CCCN1[C@H]1CCCN(S(=O)(=O)CC2CCCCC2)CC1	-7	1.12
O=C(NCc1ccc(-n2cncn2)nc1)c1ccncc1	-19	1.67
CC(NCC1CS(=O)(=O)c2ccccc21)[C@@H]1C[C@H]1C1CC1 (some centres undefined)	-3	0.41
CNC(=O)Nc1cccc(NC(=O)c2cncc(-c3cnn(C)c3)c2)c1	24	-3.15
CNCCc1c(-c2ccccc2)[nH]n(-c2ccccc2)c1=O	82	-6.33
O=S(=O)(c1cccc(F)c1F)N1CCN(Cc2nccn2C(F)F)CC1	-4	0.57
CC(C)c1cc(=O)[nH]c(-n2nc(C3CC3)cc2NC(=O)c2ccc(F)c(F)c2)n1	5	-0.72
Cc1cnn(C2CN(CC(=O)N3CC(=O)Nc4ccccc43)C2)c1	-10	1.59
COc1ccc(OC)c([C@@H]2CCCN2c2nnc(-c3ccccn3)s2)c1	-13	2.07
COc1ccc(C2=C[C@@H](c3ccc(F)cc3)n3ncc(C(=O)Nc4ccc(C)cc4)c3N2)cc1	2	-0.16
CN1C(=O)CCC12CCN(S(=O)(=O)Cc1ccc(Cl)cc1F)CC2	-3	0.59
CC(C)Oc1ccc(-c2cc(C(F)(F)F)n3nc(-c4ccccc4)c(-c4ccccc4)c3n2)cc1	-15	1.87
Fc1ccc(-c2nc3c(cnn3C3CCCC3)[nH]2)cc1	-6	0.81
Cc1ccc2[nH]c3c(c2c1)CN(C)CCC3	4	-0.52
Nc1nn2cc(-c3cc4ccccc4o3)nc2c2ccccc12	-6	1.22
Oc1cccc(CNc2cccc3cccnc23)c1	27	-3.62
O=C(c1cccs1)N(Cc1ccccn1)c1nc2ccccc2s1	4	-0.46
CC1CN(C(CNCc2cnn(C)c2)c2cccs2)CCO1 (centres undefined)	-9	0.92
O=C(NCC1(c2ccccc2)CCCCCC1)N1CCO[C@@H](CO)C1	-5	0.59
CC(=O)c1cccc(NC(=O)[C@@]23CCC(=O)N2c2ccccc2C(=O)N3C)c1	84	-11.29
Cc1ccc(CN2CCN(C[C@@H](O)Cn3c4ccccc4n4c(=O)cc(C)c(C#N)c34)CC2)c(C)c1	86	-13.14

SMILES	% Inhibition [%]	Z score
CCOC(=O)Nc1cc(C2CC2)nn1-c1nc2c(c(=O)[nH]1)CCCC2	4	-0.55
CN(C)c1nc(N)cc(-c2cccc3cccnc23)n1	57	-7.96
CC[n+]1c(/C=C/N(C)c2ccccc2)oc2ccccc21	80	-10.29
CCS(=O)(=O)N1CCC(N2C(=O)[C@@H]3CC[C@@H](c4ccccc4)N3C2=O)CC1	42	0.94
CN(C)c1cncc(-c2cc(O)cc(CC[C@H]3CCCCN3)c2)n1	-2	0.33
O=C(CC(c1ccccc1)c1ccccc1)N1CC(=O)N2CCc3ccccc3[C@@H]2C1	39	-5.29
NC(=NCc1cccc2cccnc12)N1CCN(c2nccs2)CC1	57	-10.38
Cc1ccc(O)c(CNCC2(c3ccccc3Cl)CCOCC2)n1	98	-10.48
C[C@@H](c1ccccc1)n1c(NC(=O)c2ccc(Cl)cc2)c(S(=O)(=O)c2ccccc2)c2nc3ccccc3nc21	-15	1.3
Cc1cccc(N2C(=O)C3C4C=CC(C4=C4CCCCC4)C3C2=O)c1 (centres undefined)	0	0.03
CCc1nn(C)c(OC)c1CNC(=O)N[C@@H]1Cc2ccccc2[C@H]1O	-13	1.27
CC1CN(C(=O)c2cc(F)cc3c(=O)c4cc(F)ccc4[nH]c23)CC(C)O1 (centres undefined)	-10	1.65
CC(NC(=O)NC(C)c1ccc(-c2cccnc2)cc1)c1ccncc1 (centres undefined)	7	-1.01
Cn1c(-c2ccc(Br)cc2)cn2cc(-c3ccc(Cl)cc3)nc12	44	0.7
CO[C@H]1COCC[C@@H]1NC(=O)c1ccc(C#CC(C)(C)O)o1	1	-0.19
Cc1ccn(C2CCN(C(=O)C(C)(C)c3c[nH]cn3)CC2)n1	-6	1.19
CC[C@@](C)(CNC(=O)COCc1cccc(OC)c1)N1CCOCC1	-4	0.5
O=C(Nc1c(C(=O)Nc2ccc(F)c(F)c2)oc2ccccc12)c1cc2ccccc2o1	-13	2.46
COc1cccc2c(Nc3ccc(C(=O)O)cc3)cc(C)nc12	-3	0.28
CN(C)S(=O)(=O)N1CCC2(CCC(=O)N(CCc3ccccn3)C2)CC1	-12	1.7
C[n+]1cnc(-c2ccccc2)cc1-c1ccccc1	1	-0.07

SMILES	% Inhibition [%]	Z score
COc1cc(C(=O)Nc2cccc(-c3nc(C)cc(=O)[nH]3)c2)ccc1OCc1cscn1	-2	0.29
CC[C@H](Oc1ccccc1C)c1nnc(C2(c3ccccc3)CC2)o1	-15	1.76
O[C@@H](CN1CCC(c2ccn[nH]2)CC1)C(F)(F)F	27	-3.09
CCN1CCN(c2cccc(NC(=O)c3ccc4[nH]c5ccccc5c(=O)c4c3)c2)CC1	92	-9.25
CCN(CCN(C)C)C(=O)c1cccc(-c2ccc3nccc(N)c3c2)c1	96	-13.62
COCC(=O)N[C@H]1CO[C@H]2[C@@H]1OC[C@@H]2Nc1nccc(-c2cccc(C#N)c2)n1	50	-0.95
NC(=O)c1ccc(C(=O)OC2CCCCCC2)cn1	3	-0.42
CC(=O)Nc1ccc(-c2cn(C)c[n+]2C)cc1	-42	4.97
O=C(N[C@H]1CCN(c2cnccn2)C[C@@H]1O)c1ccc2c(c1)OCO2	0	0.01
COc1ccccc1COC(=O)Nc1c(C)nn(C)c1Cl	2	-0.32
Cc1ccsc1CN(CCN1CCOCC1)[C@H]1CCCNC1	-5	0.7
N#CCc1ncc(CCN2C(=O)c3ccccc3C2=O)s1	51	-6.59
CC1=CN(c2ccc(Br)cc2)C(=O)N(c2ccccc2)N=C1C	-45	5.24
CN(c1ccc2c(c1)CCO2)S(C)(=O)=O	13	-1.53
CCc1nc(C)c(C(=O)N(C)Cc2csc(-c3ccccc3)n2)s1	-4	0.61
N#C[C@@H](C(=O)c1cc2ccccc2[nH]1)c1nc2ccccc2s1	16	-2.03
COc1ccccc1Oc1cn[nH]c1-c1ccc(OCc2ccccc2C)cc1O	-7	0.65
CCCN1C(=O)c2ccccc2N2C(=O)CC[C@@]12C(=O)Nc1ccc(OC)cc1	88	-16.69
OC(CNC1CCCNc2ccccc21)c1ccc(Cl)s1 (centres undefined)	57	-4.74
